Hit rate of the full screen: of about 330,000 compounds, about 4,200 (1.3%) were called active. Roughly 6% stayed inconclusive and do not appear here. Calls follow the shape of the dose curve; as a rule, active = well fitted activation curve with a large enough effect; inconclusive = small, poorly fitted or top-dose-only effect; inactive = no such curve, though single readings can be large or run the other way. The list comes from a sample in which actives are over-represented; it also holds similar structures and randomly drawn compounds. Where a call stands in place of a potency, no number is given.
Test: qHTS screen for small molecules that induce genotoxicity in human embryonic kidney (HEK293T) cells expressing luciferase-tagged ELG1; also: nearly all actives have a fitted effect of over 60% in size
Details: HEK293T ELG1-luciferase reporter, luminescence, 16 h; series mostly up to 46 µM
How it was run: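 16 hr compound incubation (37 °C, 5% CO2) of HEK293T cells carrying luciferase-tagged ELG1; luciferase then measured by ONE-Glo luminescence after 30 min at RT.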
Potency is read from the fitted curve at half-maximal effect.

| SMILES | Potency |
| --- | --- |
| COc1ccccc1CNC(=O)COC(=O)c1cccs1 | inactive |
| O=C(CCNC(=O)c1ccc(Br)cc1)NCCCc1ccccc1 | inactive |
| Cc1ccc(C(=O)Oc2coc(CSc3nnc(NC(=O)c4cccs4)s3)cc2=O)cc1C | inactive |
| COc1cccc(/C=C/c2ccc3ccccc3n2)c1OC(C)=O | 0.206 µM (active) |
| COC(=O)c1sc(NC(=O)c2csc3c2CCCC3)nc1C | 2.59 µM (active) |
| COc1ccc(-n2nnnc2-c2nc3ccccc3s2)cc1 | 1.46 µM (active) |
| COc1ccccc1-c1nnc(NC(=O)c2ccc3ncsc3c2)o1 | inactive |
| Cc1ccc(NC(=O)C2CC2)cc1S(=O)(=O)N1CCOCC1 | inactive |
| O=C(COc1ccc(F)cc1Br)NCC1COc2ccccc2O1 (centres undefined) | inactive |
| COc1cc(OC)cc(-c2sc3ccc(OC)cc3c2-c2ccc3cc[nH]c3c2)c1 | inactive |
| Cc1ccc(-c2csc(-c3c[nH]c4ccccc34)n2)cc1 | 23.1 µM (active) |
| Cc1ccc(Oc2nc(-c3ccccn3)nc3ccccc23)cc1 | inactive |
| COc1ccccc1-c1nnc2n1N=C(c1ccc(OC(F)F)c(OCC3CC3)c1)CS2 | inactive |
| O=C(c1ccc(S(=O)(=O)NCc2ccco2)cc1)N1CCN(c2ccccc2)CC1 | inactive |
| COc1ccc(CNC(=O)C[C@H]2C[C@H](C(=O)N3CCOCC3)[C@@]3(C)c4[nH]c5cc(CCC(=O)N(C)C)ccc5c4CCN3C2=O)cc1OC | inactive |
| O=C(O)Cc1ccc(NC(=O)Nc2cccc3ccccc23)cc1 | inactive |
| c1ccc(CN2CCC(N=C3NN=C(c4ccc5c(c4)OCCO5)CS3)CC2)cc1 | inactive |
| COc1ccc(OC)c(-c2csc(-c3cccs3)n2)c1 | inactive |
| Cc1sc(NC(=O)c2ccc3ncsc3c2)c(C(N)=O)c1C | 2.31 µM (active) |
| Cc1ccc(C(=O)c2c(NC(=O)c3ccncc3)sc3c2CCCC3)cc1 | inactive |
| c1ccc2[nH]c(-c3nc4ccccc4[nH]3)nc2c1 | 1.03 µM (active) |
| Cc1ccc(NC(=O)NC(=O)CSc2nnc(-c3ccc(OC(F)F)cc3)n2N)c(C)c1 | inactive |

| SMILES | Potency |
| --- | --- |
| Cc1cc(C)nc(Nc2n[nH]c(-c3ccccc3N)n2)n1 | 2.31 µM (active) |
| Cc1cccc(-c2noc(CCC(=O)NC3CCCC3)n2)c1 | inactive |
| C/C(=N\Nc1ccc(S(N)(=O)=O)cc1[N+](=O)[O-])c1cccs1 | inactive |
| O=C1CCC/C=C\C[C@@H](CC(=O)N(CCO)Cc2ccccc2)C(=O)NCCO1 | inactive |
| C[C@H]1CN([C@@H](C)CO)C(=O)Cc2cc(NC(=O)Cc3ccccc3)ccc2O[C@H]1CN(C)S(=O)(=O)c1cccs1 | inactive |
| CCOC(=O)c1ccc(NC(=O)CNC(=O)c2ccco2)cc1 | inactive |
| Cc1nn(-c2ccccc2)nc1C(=O)OCC(=O)N1CCCCC1C (centres undefined) | inactive |
| CCCCCCSc1ccc(-c2nc3ccc(Cl)cn3c2NCc2ccccc2)cc1 | inactive |
| CN(Cc1ccc(F)cc1)C(=O)CN1C(=O)c2ccccc2S1(=O)=O | inactive |
| Cc1cccc(C)c1Nc1nnc(SCC(=O)NCCCN2CCCC2=O)s1 | inactive |
| CC(C)n1cnc2c(NCc3ccccc3)cc(N[C@@H](CO)Cc3ccccc3)cc21 | inactive |
| O=C(Nc1cccc2ccccc12)c1onc2c1CCCC2 | 16.4 µM (active) |
| COc1ccc(NC(=O)CCCC2CCCCC2)c(OC)c1 | 18.3 µM (active) |
| O=C(CCN1C(=O)c2ccncc2C1=O)Nc1ccc2c(c1)OCCO2 | inactive |
| COc1ccccc1Cc1nc(-c2ccc(C)cc2)no1 | 18.4 µM (active) |
| COc1cc(OC)cc(C(=O)Nc2ccc(-c3nc4ccccc4o3)c(O)c2)c1 | inactive |
| Cc1ccc(C)c(N2CCN(C(=O)CCc3nc(-c4cccc(C(F)(F)F)c4)no3)CC2)c1 | inactive |
| COC(=O)[C@@]1(C)[C@H]2C(=O)N(Cc3ccccc3)C(=O)[C@H]2[C@H]2CN=C(SCC3CC3)N21 | inactive |
| COCCN(CCOC)S(=O)(=O)NC[C@H]1O[C@@H](n2cnc3c(N)ncnc32)[C@H](O)[C@@H]1O | inactive |
| COc1ccc(S(=O)(=O)Nc2cccc3c2O[C@H](CN(C)S(=O)(=O)c2ccc(OC)cc2)[C@@H](C)CN([C@H](C)CO)C3=O)cc1 | inactive |
| O=C(Nc1ccon1)c1cccc(Cl)c1 | inactive |
| COc1ccc(NC(=S)N2N=CCC2c2ccccc2)cc1 (centres undefined) | 4.11 µM (active) |

| SMILES | Potency |
| --- | --- |
| O=c1c2ccccc2ncn1/N=C/c1ccccc1 | 3.66 µM (active) |
| COc1cc(/C=N/O)ccc1OCc1ccc([N+](=O)[O-])cc1 | 9.2 µM (active) |
| CC(C)/C=N/NC(=O)c1cc(Br)ccc1O | inactive |
| CC(C)C(=O)NCc1cc(-c2ccc(Cl)cc2)no1 | inactive |
| CCOC(=O)[C@@H]1[C@H]2COc3ccc(Br)cc3[C@H]2N2C(=O)N(c3ccc(C)cc3)C(=O)[C@@]12C | inactive |
| Oc1ccc(/C=N/NC2=NCCCCC2)c(O)c1 | 7.31 µM (active) |
| COc1ccc2oc(=O)c(C(=O)N3CCCC3)cc2c1 | inactive |
| CN(c1ccccc1)S(=O)(=O)c1ccc(C(=O)NCCc2ccccc2)cc1 | inactive |
| COc1ccc2[nH]c3c(c2c1)CCN1C(=O)C(CC(=O)NCc2cccc(C(F)(F)F)c2)C[C@H](C(=O)N2CCOCC2)[C@@]31C (some centres undefined) | inactive |
| C/C(CC(=O)Nc1ccc(N(C)C)cc1)=N\NC(=O)c1ccccc1F | inactive |
| O=C(O)c1ccccc1C(=O)Nc1nc(-c2ccccc2)cs1 | inactive |
| COC(=O)c1oc2ccc(Br)cc2c1NC(C)=O | inactive |
| C=CCC[C@H](Cc1ccc(F)cc1)C(=O)OC[C@@H](Cc1c[nH]c2ccccc12)NC(=O)[C@H](CC=C)CC(=O)N[C@H](CO)Cc1ccccc1 | inactive |
| N#C/C(=C1/CCCN1)c1ccccn1 | inactive |
| O=C(COC(=O)c1n[nH]c2ccccc12)Nc1ccccc1Br | inactive |
| Cc1cc(C(=O)NNC(=O)c2ccccc2O)c(C)o1 | inactive |
| COc1ccccc1OCCCC(=O)Nc1ccc2c(c1)OCCO2 | inactive |
| COc1cccc(NC(=O)CSc2nnc(C3CCCCC3)n2N)c1 | inactive |
| COc1ccc(CCNC(=O)COC(=O)c2cnc(Cl)c(Cl)c2)cc1 | inactive |
| Nc1ncnc2c1ncn2[C@@H]1O[C@H](CNS(=O)(=O)c2ccc(-c3ccno3)s2)[C@@H](O)[C@H]1O | inactive |

From PubChem BioAssay AID504466 (National Center for Advancing Translational Sciences (NCATS), 2011)
